FGF22 binding: binders of human FGF22 protein, primary screen, FGF22 synaptogenesis inhibitor project, biophysical, thermal shift, single point; activity (Tm shift, normalised), % at 9.99 µM; recombinant FGF22 thermal shift, SYPRO orange fluorescence; percent of sucrose octasulfate shift, DMSO zero; Fibroblast growth factor 22 (Homo sapiens), Q9HCT0; hit rate 1.5% among 340,000;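 active = mean Tm shift, scaled 0 neutral to 100 positive control, at about 1.3% or above, every replicate too, limit read from the data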
Target sequence (Q9HCT0 whole entry, looked up): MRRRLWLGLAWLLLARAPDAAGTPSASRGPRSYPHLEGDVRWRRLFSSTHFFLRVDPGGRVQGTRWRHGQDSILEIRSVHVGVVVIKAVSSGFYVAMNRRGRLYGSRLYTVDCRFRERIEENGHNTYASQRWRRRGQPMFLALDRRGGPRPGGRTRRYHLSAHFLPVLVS
SIRT5 block: SIRT5 desuccinylase inhibitors, primary screen, biochemical, fluorescence imaging, single point, set 5. Purified SirT5, succinyl-peptide AMC, trypsin-coupled fluorescence. inhibition, % at 15 µM. hit rate 1.1% among 330,000; in the data active = inhibition above about 15%
dFosB activator: activators of delta FosB homodimer, primary screen, biochemical, fluorescence polarization, TAMRA-CDK5 oligo, single point. purified delta FosB; percent of positive-control signal above neutral wells. hit rate 0.99% among 340,000. AID 493131, 2011. activation, % at 25 µM;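 active = mean activation above about 17%, with every replicate also reaching it, limit read from the data, passing the limit was not always enough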
Target sequence (P13346 whole entry, looked up): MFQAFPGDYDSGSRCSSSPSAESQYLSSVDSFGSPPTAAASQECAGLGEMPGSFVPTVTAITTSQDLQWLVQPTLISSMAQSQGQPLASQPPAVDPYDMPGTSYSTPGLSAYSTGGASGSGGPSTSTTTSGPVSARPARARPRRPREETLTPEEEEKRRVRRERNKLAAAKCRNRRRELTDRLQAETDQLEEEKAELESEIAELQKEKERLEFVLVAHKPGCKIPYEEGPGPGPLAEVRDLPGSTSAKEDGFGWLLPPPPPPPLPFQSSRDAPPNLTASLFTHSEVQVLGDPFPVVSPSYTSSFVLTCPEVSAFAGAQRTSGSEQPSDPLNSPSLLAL
PvdQ inh: P. aeruginosa PvdQ acylase inhibitors, primary screen, biochemical, fluorescence, plate reader and imaging, single point | inhibition, % at 10 µM | AID 488965, 2010 | purified PvdQ acylase | hit rate 0.063% among 340,000 | PvdQ acylase [Pseudomonas aeruginosa LESB58]; in the data active = inhibition above about 30%, passing the limit was not always enough;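 also: 0% = vehicle neutral wells and 100% = reference inhibitor wells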
PglD DTNB: C. jejuni PglD acetyltransferase inhibitors, primary screen, biochemical, DTNB colorimetric, single point. inhibition, % at 12.5 µM. AID 602405, 2012. UDP-N-acetylbacillosamine N-acetyltransferase PglD (Campylobacter jejuni). purified PglD enzyme, DTNB colorimetric CoA detection. hit rate 0.098% among 360,000; in the data active = inhibition above about 16%, passing the limit was not always enough
CDK5 inh: inhibitors of human CDK5/p35 kinase, primary screen, biochemical, single concentration | Recombinant CDK5/p35, ADP-Glo luminescence, 60 min | inhibition, % at 10 µM | hit rate 0.01% among 330,000 | AID 488839, 2010;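 active = highest replicate inhibition of at least 50% and at least 75% of replicates reaching 50%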;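 also: plate controls were DMSO neutral control for no effect and GW8510 at 10 µM for full effect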
The depositor's hits bear a star. In the library only some 2.8% were active in any assay of this set; here they are far more common.

`COc1ccc(C(C)=NNc2ccc([N+](=O)[O-])cc2S(=O)(=O)Nc2ccccc2C(=O)O)c(OC)c1` gave SIRT5 block 15*, dFosB activator -12, PvdQ inh 0, PglD DTNB 5 and CDK5 inh -2.
For CC(C)[C@H](NC(=O)[C@H](CCCN=C(N)N)NC(=O)NC(Cc1ccccc1)C(=O)O)C(=O)NC(C=O)CCCN=C(N)N (some centres not stated) the results were FGF22 binding 0, SIRT5 block 46*, dFosB activator 3, PvdQ inh -12, PglD DTNB 1 and CDK5 inh -1.
`COc1ccccc1C#Cc1ccc([C@H]2[C@@H](CO)N3CCCCN(C(=O)C4CCCC4)C[C@@H]23)cc1` gave FGF22 binding -1, SIRT5 block 19* and PglD DTNB 5.
For CN(C)CCCN1C(=O)c2cccc3c([N+](=O)[O-])ccc(c23)C1=O the results were dFosB activator 19*, PvdQ inh -2 and CDK5 inh 5.
Screening COc1ccc2c3c([nH]c2c1)[C@@H](CO)N(Cc1ccccc1F)CC31CN(C(=O)C2CCC2)C1 returned FGF22 binding 0 and SIRT5 block 4.
Screening Cc1ccc(-c2cccc(CN3CCN(C(C)C)C(CCO)C3)c2)o1 (configuration not stated) returned FGF22 binding 43*, SIRT5 block -1, dFosB activator -9, PvdQ inh -7 and CDK5 inh -1.
Screening CCOC(=O)c1ccc(NC(=O)c2ccco2)cc1 returned FGF22 binding 0, SIRT5 block 17*, dFosB activator -2, PvdQ inh inconclusive, PglD DTNB -1 and CDK5 inh 0.
`CC12C(=O)N(c3nccs3)C(=O)C1(C)C1CCC2O1` (configuration not stated) gave FGF22 binding 43* and PglD DTNB -2.
`c1csc(CNc2ncnc3ccc(-c4ccc5c(c4)OCO5)cc23)c1` gave FGF22 binding 44*, SIRT5 block 4, dFosB activator -12, PvdQ inh 0, PglD DTNB 2 and CDK5 inh -1.
For COc1ccc(NC(=O)N(C)C[C@@H]2Oc3cc(-c4ccc(C)cc4)ccc3S(=O)(=O)N([C@H](C)CO)C[C@H]2C)cc1 the results were FGF22 binding -1, SIRT5 block 10 and PglD DTNB -1.
`C/C=C/COC(=O)c1[nH]c2c(c1C)C(=O)CC(c1ccc(N(C)C)cc1)C2` (configuration not stated) gave FGF22 binding 0, dFosB activator 85*, PvdQ inh -5, PglD DTNB 1 and CDK5 inh 0.
COc1cccc(NC(=O)N2C[C@@H](O)COC[C@@H]3O[C@H](CC(=O)NCCCN4CCOCC4)CC[C@H]32)c1 was read as FGF22 binding 0, SIRT5 block 6 and PglD DTNB -4.
`O=C(NNC(=O)c1cccs1)c1ccncc1` gave FGF22 binding 0, SIRT5 block 22*, dFosB activator 0, PvdQ inh 6 and CDK5 inh 3.
Screening Cc1cc(C)n2nc(C(=O)Nc3ccc4c(c3)CCC4)nc2n1 returned FGF22 binding 0, SIRT5 block 15*, dFosB activator -4, PvdQ inh -13, PglD DTNB 6 and CDK5 inh 2.
Screening O=C(OCC(=O)N1CCN(C(=O)c2ccco2)CC1)c1cc(S(=O)(=O)Nc2ccc(Cl)cc2)ccc1O returned FGF22 binding 0, SIRT5 block -2, dFosB activator 1, PvdQ inh -9 and CDK5 inh 0.
C[C@H]1C(=O)N(C)CCN1Cc1cn(C)nc1-c1ccc(Oc2ccccc2)cc1 was read as FGF22 binding 44*, SIRT5 block -1, dFosB activator -14, PvdQ inh -13, PglD DTNB -1 and CDK5 inh -1.
`O=C(NCC1CCCCC1)[C@@H]1[C@@H](CO)[C@@H]2Cn3c(cccc3=O)[C@H]1N2CCc1ccccc1` gave FGF22 binding 0, SIRT5 block 3 and PglD DTNB 3.
Screening CCN1CCN(c2nc(Nc3cccc(C)c3)nc(N)c2[N+](=O)[O-])CC1 returned dFosB activator 9, PvdQ inh -11, PglD DTNB -12 and CDK5 inh 5.
CCC(=O)N1[C@@H](CO)[C@@H]2c3ccccc3N(S(=O)(=O)c3ccccc3)C[C@@H]21 was read as FGF22 binding 0, SIRT5 block -2 and PglD DTNB 1.
Screening O=C(CSc1nc(-c2ccccc2)nc2ccc(F)cc12)Nc1cccc(C(=O)O)c1 returned FGF22 binding 41, SIRT5 block 6, dFosB activator -43, PvdQ inh -10 and CDK5 inh 0.
Screening CC(C)NC(=O)Nc1ccc2c(c1)C(=O)N([C@H](C)CO)C[C@@H](C)[C@H](CN(C)S(C)(=O)=O)OCCCC[C@H](C)O2 returned FGF22 binding 0, SIRT5 block -1 and PglD DTNB 0.
Screening CN1CCN(Cc2nc3ccccc3c(=O)n2Cc2nc(-c3cccc([N+](=O)[O-])c3)cs2)CC1 returned FGF22 binding 0, SIRT5 block 4, dFosB activator -5, PvdQ inh 7 and CDK5 inh 0.
`O=C(N/N=C/c1ccccc1)c1cccc2ccccc12` gave FGF22 binding 0, SIRT5 block 2, dFosB activator 0, PvdQ inh 2 and CDK5 inh 1.
`CO[C@H]1CN(C)C(=O)c2ccc(NS(=O)(=O)CC(F)(F)F)cc2OC[C@H](C)N(CC2CCCCC2)C[C@H]1C` gave FGF22 binding 0, SIRT5 block -1 and PglD DTNB 1.
For COc1ccc2c3c([nH]c2c1)[C@H](CO)N(Cc1ccccc1OC)CC31CN(C)C1 the results were FGF22 binding 0.
For C[C@@H]1CN([C@@H](C)CO)C(=O)c2cccc(NC(=O)C3CCCCC3)c2O[C@@H]1CN(C)Cc1ccncc1 the results were FGF22 binding 0, SIRT5 block 1 and PglD DTNB -3.
O=C(O)CSc1ncnc2c1sc1nc(-c3ccccc3)c3c(c12)CCC3 was read as FGF22 binding 0, SIRT5 block 18*, dFosB activator -62, PvdQ inh -8 and CDK5 inh 0.
